{"source": "paper PMC4336329", "about": "(PLoS ONE, 2015)", "note": "About 14,000 (4.5%) of roughly 310,000 compounds showed an effect of 50% or more. Effects have a minus sign here. For the sample, strong results were picked, then their nearest neighbours and some compounds at random.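 Note: peak tail current of the secondary pulse compared with the same well before compound.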"}
{"target": "human ether-à-go-go-related gene (hERG) potassium channel (human, UniProt Q12809)", "sequence (Q12809 whole entry, looked up)": "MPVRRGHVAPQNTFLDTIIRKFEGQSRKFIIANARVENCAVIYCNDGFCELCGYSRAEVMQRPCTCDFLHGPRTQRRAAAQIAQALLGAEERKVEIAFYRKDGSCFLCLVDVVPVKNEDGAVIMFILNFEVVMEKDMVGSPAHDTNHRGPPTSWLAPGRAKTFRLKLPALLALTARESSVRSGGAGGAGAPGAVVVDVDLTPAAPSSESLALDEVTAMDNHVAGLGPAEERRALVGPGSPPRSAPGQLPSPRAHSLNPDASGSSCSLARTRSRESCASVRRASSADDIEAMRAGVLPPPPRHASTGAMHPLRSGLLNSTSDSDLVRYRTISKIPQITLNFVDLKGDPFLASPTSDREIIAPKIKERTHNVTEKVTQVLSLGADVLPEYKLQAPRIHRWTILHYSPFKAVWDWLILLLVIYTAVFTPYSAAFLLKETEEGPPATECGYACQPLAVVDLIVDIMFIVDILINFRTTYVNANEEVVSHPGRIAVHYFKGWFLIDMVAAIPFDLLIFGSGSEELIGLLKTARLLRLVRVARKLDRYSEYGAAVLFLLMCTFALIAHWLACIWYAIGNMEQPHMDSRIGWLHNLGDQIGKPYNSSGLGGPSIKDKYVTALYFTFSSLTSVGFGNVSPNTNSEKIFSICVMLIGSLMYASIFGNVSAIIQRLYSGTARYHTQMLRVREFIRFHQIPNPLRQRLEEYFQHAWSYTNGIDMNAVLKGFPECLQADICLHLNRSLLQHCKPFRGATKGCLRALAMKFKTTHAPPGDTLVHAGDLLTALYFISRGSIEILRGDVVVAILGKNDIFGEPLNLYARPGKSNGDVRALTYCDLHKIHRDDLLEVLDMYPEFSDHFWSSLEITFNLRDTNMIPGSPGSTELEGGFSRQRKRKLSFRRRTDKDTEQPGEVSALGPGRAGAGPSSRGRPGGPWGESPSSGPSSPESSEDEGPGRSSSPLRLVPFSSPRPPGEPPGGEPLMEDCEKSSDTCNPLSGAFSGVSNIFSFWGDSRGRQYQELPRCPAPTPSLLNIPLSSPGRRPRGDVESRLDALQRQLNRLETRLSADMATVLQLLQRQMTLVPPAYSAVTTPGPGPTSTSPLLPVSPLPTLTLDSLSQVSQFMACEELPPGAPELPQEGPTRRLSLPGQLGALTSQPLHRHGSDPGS", "assay": "primary screen, population patch clamp on CHO cells stably expressing hERG; higher = less effect of the substance", "units": {"hERG current change (%, negative = inhibition) at 10uM": "%"}}
{"smiles": "Cl.OC(COc1ccccc1F)CN1CCC(Cc2ccccc2)CC1", "note": "(centres unmarked)", "hERG current change (%, negative = inhibition) at 10uM": -76.2}
{"smiles": "CCOC(=O)c1c(C)oc(/N=C/c2ccccc2O)c1C#N", "hERG current change (%, negative = inhibition) at 10uM": 7.61}
{"smiles": "CN1N=C(C(=O)N2CCc3c([nH]c4ccccc34)C2c2ccccc2Cl)CCC1=O", "note": "(centres unmarked)", "hERG current change (%, negative = inhibition) at 10uM": -36.9}
{"smiles": "Cc1ccccc1OCCN1CCC(Cc2ccccc2)CC1.O=C(O)C(=O)O", "hERG current change (%, negative = inhibition) at 10uM": -58.5}
{"smiles": "CC1=CC(C)(C)Nc2ccc(OC(=O)CN3C(=O)c4ccccc4C3=O)cc21", "hERG current change (%, negative = inhibition) at 10uM": 15}
{"smiles": "CCN(CC)CCN(C)Cc1nc(C(c2ccccc2)c2ccccc2)no1", "hERG current change (%, negative = inhibition) at 10uM": -57.7}
{"smiles": "CCN(c1ccc(NC(=O)COC(=O)CCC(=O)c2ccc(F)cc2)cc1)C(C)C", "hERG current change (%, negative = inhibition) at 10uM": -4.95}
{"smiles": "Cl.Clc1ccc(OCCOCCN2CCc3ccccc3C2)c(Cl)c1", "hERG current change (%, negative = inhibition) at 10uM": -69.8}
{"smiles": "CCOC(=O)c1ccc(NC(=O)CSc2nc(=O)n3cccc(C)c3n2)cc1", "hERG current change (%, negative = inhibition) at 10uM": -21.9}
{"smiles": "COC(=O)c1ccc(COc2ccccc2/C=C(\\C#N)C(=O)Nc2ccc(C)cc2C)cc1", "hERG current change (%, negative = inhibition) at 10uM": -11.1}
{"smiles": "CCCCCCc1cc2cc(-c3nnc(-c4ccccc4)o3)c(=O)oc2cc1O", "hERG current change (%, negative = inhibition) at 10uM": 5.15}
{"smiles": "CCN(CCCNC(=O)c1cc2c(-c3cccc(OC)c3)nn(C)c2s1)Cc1ccccc1", "hERG current change (%, negative = inhibition) at 10uM": -68.1}
{"smiles": "COCCSc1nnc(NC(=O)c2cc(C(=O)OC)cc([N+](=O)[O-])c2)s1", "hERG current change (%, negative = inhibition) at 10uM": 11.4}
{"smiles": "CC(C)(C)c1cc(NC(=O)COC(=O)c2ccc(O)cc2O)n(-c2ccccc2)n1", "hERG current change (%, negative = inhibition) at 10uM": -79.3}
{"smiles": "CCc1nnc(NC(=O)CSc2nnc(-c3cccnc3)n2CCc2ccccc2)s1", "hERG current change (%, negative = inhibition) at 10uM": -2.07}
{"smiles": "O=C(CCN1C(=O)c2ccccc2S1(=O)=O)N1CCN(c2ccccc2F)CC1", "hERG current change (%, negative = inhibition) at 10uM": -5.02}
{"smiles": "COc1ccc(S(=O)(=O)N2CCC(N3CCN(c4ccccc4)CC3)CC2)cc1", "hERG current change (%, negative = inhibition) at 10uM": -8.52}
{"smiles": "CCOc1ccc(/C=C/C(=O)N(CC)CC(=O)NCc2cccs2)cc1OC", "hERG current change (%, negative = inhibition) at 10uM": -28.3}
{"smiles": "O=C(NP(=O)(N1CCOCC1)N1CCOCC1)C1=C(N2CCOCC2)/C(=C\\c2ccccc2)CC1", "hERG current change (%, negative = inhibition) at 10uM": 18.1}
{"smiles": "COCCOC(=O)c1c(C)n(C)c2ccc(OC(=O)c3ccco3)cc12", "hERG current change (%, negative = inhibition) at 10uM": -2.37}
{"smiles": "COCCCNC(=O)CCn1c(=O)c2ccccc2n(CC(=O)Nc2ccccc2C)c1=O", "hERG current change (%, negative = inhibition) at 10uM": 9.98}
{"smiles": "COc1ccccc1OCc1cc(C(=O)NCc2ccc(N3CCCC3=O)cc2)no1", "hERG current change (%, negative = inhibition) at 10uM": 13.4}
{"smiles": "CC(NC(=O)COc1ccc([N+](=O)[O-])cc1)c1ccccc1", "note": "(centres unmarked)", "hERG current change (%, negative = inhibition) at 10uM": -34.5}
{"smiles": "Clc1nc(NCc2ccco2)nc(N2CCCCC2)n1", "hERG current change (%, negative = inhibition) at 10uM": 33.5}
{"smiles": "O=C(CN1C(=O)C2CC=CCC2C1=O)Nc1nnc(C2CC2)s1", "note": "(centres unmarked)", "hERG current change (%, negative = inhibition) at 10uM": 6.01}
{"smiles": "O=C(O)C(O)C(O)C(=O)O.O=C(c1ccc(F)cc1)C1CCN(CCn2c(=O)[nH]c3ccccc3c2=O)CC1", "hERG current change (%, negative = inhibition) at 10uM": -51.8}
{"smiles": "CCOc1c(CNCCCSc2nc(C)cc(C)n2)cccc1OC.Cl", "hERG current change (%, negative = inhibition) at 10uM": -11.1}
{"smiles": "Cc1ccc(-c2cc(C(=O)Nc3ccccc3C)c3ccccc3n2)o1", "hERG current change (%, negative = inhibition) at 10uM": 9.38}
{"smiles": "O=C(CCc1ccc(F)c(F)c1)NC1CCCN(Cc2ccc(Cl)cc2)C1", "note": "(centres unmarked)", "hERG current change (%, negative = inhibition) at 10uM": -66}
{"smiles": "CN(Cc1ccccc1NS(=O)(=O)c1ccc2ccccc2c1)C1CCCCC1.Cl", "hERG current change (%, negative = inhibition) at 10uM": 7.73}
{"smiles": "Cc1onc(-c2ccccc2)c1C(=O)NC(C)C1CCCO1", "note": "(centres unmarked)", "hERG current change (%, negative = inhibition) at 10uM": 10.5}
{"smiles": "Cc1ccc(S(=O)(=O)Nc2ccc(-n3cnnn3)cc2)cc1", "hERG current change (%, negative = inhibition) at 10uM": -1.93}
{"smiles": "CC(C)(C)S(=O)(=O)c1ccc(S(=O)(=O)C(C)(C)C)s1", "hERG current change (%, negative = inhibition) at 10uM": 22.8}
{"smiles": "COc1ccc(N2CCN(CC(O)COCCOc3ccc(Br)cc3)CC2)cc1.Cl", "note": "(centres unmarked)", "hERG current change (%, negative = inhibition) at 10uM": -69.1}
{"smiles": "CCN(CC)CCn1c(NCc2ccco2)nc2ccccc21.Cl", "hERG current change (%, negative = inhibition) at 10uM": -73}
{"smiles": "CC1CC(C)CN(CCCNC(=O)C2CCN(c3nnc(-n4cccc4)s3)CC2)C1", "note": "(centres unmarked)", "hERG current change (%, negative = inhibition) at 10uM": -28.3}
{"smiles": "Cc1cccc(C)c1NC(=O)C1CCCN1S(=O)(=O)c1ccc(-c2ccc(=O)[nH]n2)s1", "note": "(centres unmarked)", "hERG current change (%, negative = inhibition) at 10uM": -68.2}
{"smiles": "COc1ccccc1NC(=O)CN1C(=O)NC2(CCCCCCC2)C1=O", "hERG current change (%, negative = inhibition) at 10uM": 1.08}
{"smiles": "COc1ccc(NC(=O)CCN2CCN(S(=O)(=O)c3ccc(F)cc3)CC2)cc1", "hERG current change (%, negative = inhibition) at 10uM": -6.32}
{"smiles": "CCOC(=O)C1=C(C)N(c2ccccc2)C(=O)/C1=C\\c1cccs1", "hERG current change (%, negative = inhibition) at 10uM": 18.1}
{"smiles": "CNc1c(NS(=O)(=O)c2ccc(F)c(Cl)c2)c(=O)oc2ccccc12", "hERG current change (%, negative = inhibition) at 10uM": 3.54}
{"smiles": "CCOc1ccc2[nH]c(=O)c(CN(CCO)C(=O)c3ccc(OC)c(OC)c3)cc2c1", "hERG current change (%, negative = inhibition) at 10uM": -0.583}
{"smiles": "O=C(N/N=C\\c1ccc(Br)cc1)c1ccc(Cn2cccn2)o1", "hERG current change (%, negative = inhibition) at 10uM": -34.1}
{"smiles": "Cc1ccc(C(=O)NCCOc2ccc(Cl)cc2)cc1", "hERG current change (%, negative = inhibition) at 10uM": 1.42}
{"smiles": "COC(=O)C1=C(c2ccc(OC(F)(F)F)cc2)C[C@@H]2CC[C@H]1N2C(=O)NCC1CC1", "hERG current change (%, negative = inhibition) at 10uM": -58.6}
{"smiles": "C=CCOC(=O)C1=C[C@@H](c2ccc(Br)cc2)C[C@@H](OCc2ccc(CO)cc2)O1", "hERG current change (%, negative = inhibition) at 10uM": -14.7}
{"smiles": "O=C(CCC(=O)N1CCOc2ccccc21)NCCCN1CCOCC1", "hERG current change (%, negative = inhibition) at 10uM": 5.91}
